This passage reports INHIBITION results from ChEMBL document CHEMBL4513216, “Probing the Open Global Health Chemical Diversity Library for Multistage-Active Starting Points for Next-Generation Antimalarials” (ACS Infect Dis, 2020).

Among all 69,000 compounds or so, about 8,600 (12%) showed an effect of 50% or more. The list comes from a sample in which strong results are over-represented; it also holds similar structures and randomly drawn compounds.

The test system of this assay is Plasmodium berghei. Nature of the assay: Screen against P. berghei liver stage (PbLuc), transformed with Luciferase, at 10uM. The assay is classed as functional, HepG2. To be noted: tested at 10 uM.
Turning to `COc1ccccc1CC(=O)NS(=O)(=O)c1ccc(C#N)cc1`, the INHIBITION is 15.6%.
As for `Cc1cccc(NC2CCN(C(=O)Nc3ccc(F)cc3C)CC2)n1`, the figure is -0.113%; as for `O=C1O[C@@H]2CN(c3ncccn3)C[C@@H]2N1CCCc1ccc(F)cc1`, 83.8%; as for `FC(F)CN1CCC(NCCc2ccc(-n3cccn3)cc2)CC1`, 6.83%.
As for `CC(NC(N)=O)C(=O)N(C)Cc1cccc(C(F)(F)F)c1` (stereo not drawn), the figure is 12%; as for `COc1ccc(CNC(=O)c2ccc(Cl)cc2F)cc1C(=O)O`, -8.55%; as for `Cc1nc(CN(C)C(=O)C2CCC(=O)N(CCN(C)C)C2)cs1` (stereo not drawn), 20.8%.
The result for `O=C(C1CCOCC1)N1CC[C@H](O)[C@@H]1Cc1cccnc1` reads 37.6%; that for `O=C(CN1CCC(c2cc(=O)n3c(n2)CCCCC3)C1)N1CCCCC1` (stereo not drawn), 1.5%; that for `CCC(C)N1CCc2nc(N3CCCC3)nc(NC(C)C)c2C1` (stereo not drawn), 2.59%.
Consider `COc1c(C(=O)NC(C)CC(=O)c2cccs2)c(C)nn1C` (stereo not drawn), for which the INHIBITION is given as 36.7%.
Consider `CCn1nc(C)c2nnn(CC(=O)Nc3ccc(C)c(C)c3)c(=O)c21`, for which the INHIBITION came to 11%.
The result for `Cc1ccc(N2CCCC(NCC3=Cc4ccccc4OC3)C2)nn1` (stereo not drawn) reads -4.94%; that for `Cc1nc(CN(C)C2CCN(CCCOc3ccc(F)cc3)C2)no1` (stereo not drawn), -0.219%; that for `CNC(=O)c1c[nH]nc1C1CCCN1c1ncccn1` (stereo not drawn), 23.9%.
In the case of `C[C@@H]1CN(C(=O)CCCN2CCOCC2)C[C@@]1(O)C1CC1`, the INHIBITION was 37.7%.
Regarding `Cc1nc(C)c(C(=O)N2CCCC2c2nc(O)cc(C(C)C)n2)s1` (stereo not drawn), the INHIBITION was 13.5%.
The result for `CCNC(=O)c1cc2n(n1)CCCO2` reads 9.41%; that for `CNC(=O)[C@H]1C[C@@H]2CN(C(=O)c3ccncc3)C[C@@H]2N1S(C)(=O)=O`, 20.4%; that for `Cc1nc(N(Cc2ccncc2)CC2CCCO2)c2ccsc2n1` (stereo not drawn), 40.8%.
Take `Cc1nc(C2CCCN(C(=O)c3scnc3C)C2)no1` (stereo not drawn): the INHIBITION was 18.1%.
With `CN(C)C(=O)N1CC2(CCN(S(=O)(=O)C3CC3)CC2)c2ccccc21`, the INHIBITION is reported as 38.2%.
As for `O=C(NCC(c1cccs1)N1CCOCC1)c1ccc(F)cc1Cl` (stereo not drawn), the figure is -14.5%; as for `Cc1noc(C)c1-c1cccc(C2CCN(S(=O)(=O)N(C)C)CC2)n1`, 32.4%; as for `Cc1nc(CN2CC[C@@H](OCC3CC3)[C@@H]2Cc2cccnc2)cs1`, 10.5%.
The result for `CN(Cc1ccon1)C1CCN(c2cccc(-c3cscn3)c2)CC1` reads 30.9%; that for `Cc1cccc2c1nc1n2[C@@H](CNC(=O)c2ccccn2)COC1`, 37.4%.
For the compound `CCN1CCCCC1C(=O)N1CCC(OC2CCCC2)CC1` (stereo not drawn), the INHIBITION turned out to be 10.2%.
In the case of `CN1C(=O)CCCC12CCCN(Cc1cccs1)C2` (stereo not drawn), the INHIBITION was -2.35%.
The result for `C1CC(CO[C@@H]2CC[C@H]3[C@H]2OCCN3CC2CC2)CCO1` reads -11.6%; that for `CC1=N[C@@]2(CC[C@@H]3CN(CC4CC4)C[C@@H]32)C(=O)N1CC(C)C`, 74.2%; that for `Cn1nc2c(cc1=O)CN(Cc1nc(-c3ccoc3)no1)CC2`, -7.16%.
As for `CCC1=N[C@@]2(CC[C@@H]3CN(C(=O)NCC4CCCCC4)C[C@@H]32)C(=O)N1`, the figure is 47.4%.
As for `CCOC(=O)c1ccc(N2CCN(Cc3c(C)nn(C)c3Cl)CC2)nc1`, the figure is 74.9%; as for `CC(=O)N1CCc2nnc(C3CCCN3CC3CCCCC3)n2CC1` (stereo not drawn), -5.71%; as for `CC(C)CCC1=NC2(CCN(C(=O)CN3CCCC3=O)CC2)C(=O)N1`, 82.4%.
With `CCN(CC)Cc1cc(=O)n2c(n1)CN(C(=O)c1ccnnc1)CCC2`, the INHIBITION is reported as -20.2%.
As for `Fc1ccc(CN2CCO[C@H]3[C@H](Oc4ccccn4)CC[C@@H]32)cc1`, the figure is 61.5%; as for `COc1ccc(C(=O)C2CCCN(c3cc(N)ncn3)C2)c(C)c1` (stereo not drawn), 60.1%.
As for `CCN1CCc2[nH]cnc2C12CCN(C(=O)CCCn1cncn1)CC2`, the figure is 36.3%; as for `Cc1cnc(CNC(=O)N(Cc2ccccc2)CC(C)(C)O)s1`, 15.7%; as for `Cc1cc(CN(Cc2cccnc2)CC2CCCO2)on1` (stereo not drawn), 48.2%.
As for `O=C(c1cccnc1)N1CC(S(=O)(=O)c2ccc(Cl)cc2)C1`, the figure is 29.7%.
Consider `Cc1ccc(NC2CCN(C(=O)Cc3c(C)noc3C)CC2)nn1`, for which the INHIBITION is reported as 28.38%.
Regarding `CCS(=O)(=O)N1CCc2ccc(NC(=O)Nc3cccc(C)c3)cc21`, the INHIBITION was 85%.
The result for `CCCc1ccc(OCCNCc2ccco2)c(OC)c1` reads 1.71%; that for `O=C(Nc1cnccn1)[C@H]1C[C@H]2OCC[C@H]2N(c2ncc(F)cn2)C1`, 60%; that for `Cc1csc(CN2C[C@@H]3CN(S(C)(=O)=O)CCO[C@@H]3C2)n1`, 33.1%.
The result for `Cc1cc(NC(=O)c2ccc(CN3CC[C@H](O)C3)cc2)ccc1F` reads 90.3%; that for `CC(c1ncc(-c2ccccc2)o1)N1CCN(C(=O)N(C)C)CC1` (stereo not drawn), 48.2%; that for `Cc1noc(CN2CCN(C(=O)c3ccccn3)CC2)n1`, 37.3%.
As for `CNCC1CCC(c2cc(CN(C)C(=O)c3cnccn3)n(C)n2)CC1` (stereo not drawn), the figure is 25.8%; as for `Cc1nc(CN2CCCC(CCc3ccccc3C)C2)c[nH]1` (stereo not drawn), 47.6%.
As for `Cc1cc(CNc2ccnn2CC(C)C)ccc1-n1cncn1`, the INHIBITION is 89.7%.
Consider `CCN(c1ccsc1C(=O)N1CCSCC1)S(=O)(=O)c1ccccc1`, for which the INHIBITION is reported as -27.5%.
The result for `CCOC(=O)C1CCN(C(=O)CN2CCCC2c2ccccc2C)CC1` (stereo not drawn) reads 70.1%.
The result for `CN(Cc1cccc(C#N)c1)Cc1nc2c(cnn2C)c(=O)[nH]1` reads 44.3%.
As for `O=C([C@H]1C[C@@H]2CCN(C3CCOCC3)C[C@@H]2O1)N1CCOCC1`, the INHIBITION came to -15.5%.
As for `COc1cc(CN2C[C@H](OC)[C@]3(CCCO3)C2)ccc1F`, the figure is 35.2%; as for `CC(C)NC1CCN(CCc2ccc3c(c2)CCO3)CC1`, 35.1%.
As for `COCCC(=O)N1CC[C@@H]2O[C@@H](C)C[C@H]2C1`, the figure is 18.8%; as for `Cc1c(Cn2cc(Cl)c(N)n2)cnn1C`, 17.8%.
The result for `Cc1c(C(C)NC(=O)C2CCCCC2)cnn1C` (stereo not drawn) reads 8.12%; that for `Cc1ccc(N2CCN(Cc3ccccc3)C3(CCNCC3)C2=O)cn1`, 8.31%; that for `COc1ccccc1OCCCN1CCNC1=O`, 12.9%.
On to `CCc1nnsc1C(=O)NC1CCN(c2ccccn2)CC1`, for which the INHIBITION was -7.9%.
As for `O=C(NCCNc1ncccn1)N1CCN(C2CCCC2)CC1`, the figure is 21.6%; as for `Cc1cc(C(=O)N2CCCCC2c2nc3cc(F)ccc3[nH]2)no1` (stereo not drawn), 4.97%.
In the case of `CN(C)c1ccc(C(=O)N2CCC(c3cc4cnccc4[nH]3)CC2)cc1`, the INHIBITION was 51.75%.
As for `CCN(CCO)C[C@@H]1CN(C(=O)c2ccc(C)s2)C[C@@H]1CO`, the figure is 59.4%; as for `CCCN1CCN(Cc2cc3cc(OCC)ccc3[nH]c2=O)CC1`, 6.67%; as for `c1ccc(OC[C@@H]2CCC[C@@]23CNCCO3)nc1`, 31.3%.
On to `Cn1ccc(C(=O)N2CCOC3(COCCN(CC4CC4)C3)C2)n1` (stereo not drawn), for which the INHIBITION turned out to be -25.1%.
In the case of `O=C(c1cc(C2CC2)on1)N1C[C@H]2CC[C@](O)(c3ccccc3F)[C@H]2C1`, the INHIBITION is reported as 53.45%.
The result for `Cn1[nH]c(C2CCC2)c(-c2ccc3c(c2)OCO3)c1=N` reads 64.7%.
As for `Cc1cccc2c1nc1n2[C@@H](CNC(=O)C2CCOCC2)COC1`, the figure is 43.4%; as for `CCn1nc(C)c2nc(C(C)C)nc(NCC(=O)N3CCOCC3)c21`, 48.2%; as for `CN(C)CCN1CCOC2(CCN(c3nccs3)CC2)c2ccccc21`, 58.5%.
The result for `Cc1ccc(C(O)CNC(=O)Nc2cc(C)nn2C)cc1` (stereo not drawn) reads -11.735%; that for `O=C(c1ccncc1)N1CCC2(CC1)CC(Oc1cccnc1)CO2` (stereo not drawn), 35.8%.
Take `CN1CCN([C@H]2CCN(C(=O)c3cc(Cl)cn3C)C[C@H]2CCCO)CC1`: the INHIBITION is recorded as 64.3%.
The result for `COCCSCC(=O)NC1(c2cccc(Br)c2)CC1` reads 54.4%.
Turning to `Cc1nn(C)c(C)c1NC(=O)CCn1ncc2ccccc21`, the INHIBITION is recorded as 35.8%.
On to `CC(C)n1ncc2c1NC(=O)CC21C(=O)Nc2c(Cl)cccc21` (stereo not drawn), for which the INHIBITION came to -75.8%.
As for `CN(Cc1cccc(F)c1)C(=O)CN1CCOC(Cn2cccn2)C1` (stereo not drawn), the figure is -14.8%.
The result for `COCCN(Cc1sccc1C)C(=O)COc1cccnc1` reads -32.6%.
Regarding `CC(C)c1cc(NC(=O)CNC2CCCN(c3cccnn3)C2)on1` (stereo not drawn), the INHIBITION is given as 42.9%.
As for `Cc1cc(C(=O)NCCC(=O)N2CCCc3ccccc32)no1`, the figure is 1.51%; as for `CCc1nnc(CN2CCc3ccc(S(N)(=O)=O)cc32)o1`, 18%; as for `CC1CCN(CC(O)CN2CCn3c(nnc3C3CC3)C2)CC1` (stereo not drawn), 12.3%.
The result for `Cc1nc(CO[C@@H]2CN(Cc3ccsc3)[C@@H]3COC[C@@H]32)cs1` reads 14.1%; that for `CS(=O)(=O)N1CCCC(c2cccc(-c3ccccc3F)n2)C1` (stereo not drawn), 12.675%; that for `Cc1nc(C(=O)N2CC[C@@]3(C[C@@H](NS(C)(=O)=O)CCO3)C2)cs1`, 62.5%.
On to `COCCN1CCC(NCc2cc(F)ccc2F)C1` (stereo not drawn), for which the INHIBITION is recorded as -14%.
As for `Cc1nc(CN2CCCC(NCc3nc4ccccc4s3)C2)no1` (stereo not drawn), the figure is 29.2%.
The result for `Cc1cc(=O)n(CCNS(=O)(=O)c2ccc(F)c(Cl)c2)cn1` reads 29.7%.
As for `O=C(c1ccc(-n2cccn2)c(F)c1)N1CCCN2CCCC2C1` (stereo not drawn), the figure is 49.1%.
As to `CC(C)CC(=O)Nc1cccc(CNCc2cccs2)c1`, the INHIBITION came out at 52.1%.
`COc1ccc2c(c1)OCC(Cc1cc(N3CCCC3)cnn1)C2` (stereo not drawn): the INHIBITION was -43.7%.
On to `Cc1nc(C2CCCN(C(=O)c3ccoc3)C2)no1` (stereo not drawn), for which the INHIBITION amounted to 11.6%.
The result for `Cc1ccc(S(=O)(=O)n2ccn(C(=O)CC(C)C)c2=O)cc1` reads 40%; that for `Cn1cc(S(=O)(=O)NCC(C)(O)c2ccsc2)cn1` (stereo not drawn), 16.3%.
The result for `CCn1nc(Br)nc1Sc1ccccc1NC(C)=O` reads 12.4%.
